KB-V1 cytotox: qHTS assay for MDR1-selective chemotherapeutics: Primary screen using the drug-selected MDR subline cells KB-V1; KB-V1 MDR cells viability, CellTiter-Glo, 72 h; Potency, µM (titrated, usually from 46.1 µM), usual class: cytotoxic; 400,000 compounds, 3.4% hits; AID 1347076, 2019; further: nearly all actives have a fitted effect of over 60% in size
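Readout: CellTiter-Glo luminescence, 10 min after addition. Cells: KB-V1 MDR subline, 72 h at 37 degrees C with compound. Analysis: corrected, normalized data fitted to concentration-effect curves.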
KB-3-1 tox: qHTS assay for MDR1-selective chemotherapeutics: Primary screen using the parental adenocarcinoma cell KB-3-1 | Potency, µM (doses to about 46.1 µM), actives largely listed as cytotoxic | 400,000 compounds, 1.4% hits | KB-3-1 viability, CellTiter-Glo ATP luminescence, 72 h | AID 1347075, 2019; further: nearly all actives have a fitted effect of over 60% in size
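Screening of KB-3-1 cells (DMEM, 10% FBS, phenol-red free) ran from lowest to highest compound concentration; after 72 h at 37 °C viability was read luminescently and curves fitted.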
HepG2 viability: qHTS for Inhibitors of TGF-b: Cytotox Counterscreen | Potency, µM (highest dose often 46.1 µM), actives largely listed as cytotoxic | 410,000 compounds, 0.76% hits | HepG2 CAGA-GFP viability, ATP luminescence, 18 h
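CellTiter-Glo luminescence gave cytotoxicity after 18 hours at 37 degrees C. The cells were HepG2 CAGA-GFP in 1% FBS DMEM, stimulated with 500 pg/mL TGF-beta after compound addition. %Activity was normalised to no-cell wells (complete cell-killing) and DMSO (no toxicity), and curves were fitted and classified.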
ATXN2 expr inh: Primary qHTS for Inhibitors of ATXN expression; HEK-293 ATXN2-luciferase reporter, luminescence, 24 h; Potency, µM (highest dose often 57 µM), most hits filed as inhibitors; 360,000 compounds, 0.72% hits; AID 1745845, 2022; further: nearly all actives have a fitted effect of over 55% in size
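ATXN2-luciferase reporter cells (luciferase flanked by upstream and downstream ATXN2 gene portions) were treated 24 h at 37 °C with compounds at up to 57 uM. SteadyGlo luminescence gave expression; GF-AFC fluorescence gave viability.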
ATXN viability: Viability Counterscreen for Primary qHTS for Inhibitors of ATXN expression. S2 cells (HEK-293 line with an ATXN2-luciferase reporter) viability, CellTiter-Fluor protease fluorescence, 24 h. Potency, µM (titrated, usually from 56.7 µM), actives largely listed as cytotoxic. 400,000 compounds, 0.49% hits. AID 651635, 2014; further: nearly all actives have a fitted effect of over 40% in size
TGFb SMAD3 inh: qHTS for Inhibitors of TGF-b; HepG2 CAGA-GFP TGF-b/SMAD3 reporter, GFP fluorescence, 18 h; TGF-beta stimulated, 500 pg/mL final; Potency, µM (highest dose often 46.1 µM), usual class: inhibitors; 410,000 compounds, 1.2% hits; AID 588855, 2011; further: nearly all actives have a fitted effect of over 65% in size
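GFP signal (ex488/em500-530) from TGF-beta-stimulated HEPG2 CAGA-GFP cells, 500 pg/mL final, 18 h at 37 degrees C in DMEM plus 1% FBS, normalized to unstimulated and DMSO-stimulated controls.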
Each line names hits and unclear results; the compound was inactive in the other large screens. In the library only some 5.9% were active in any assay of this set; here they are far more common. The call rests on the fitted dose curve; in most records, active means well fitted curve in the direction sought with a large enough effect; inconclusive means small, poorly fitted or top-dose-only effect, or another doubt; inactive means no such curve, though single readings can be large; an effect the other way counts as inactive or inconclusive.

COc1cc(C(=O)OCc2cc(=O)n3nc(C4CCCCC4)sc3n2)cc(OC)c1OC	none
Cc1ccc(-n2c(Cc3cccn3C)nnc2SCC(=O)Nc2ccc3c(c2)OCO3)cc1	KB-V1 cytotox 3.7µM
CC1=C(C(=O)OCC2CCCO2)C(c2cccc(C(F)(F)F)c2)C2=C(CC(c3ccco3)CC2=O)N1 (stereo not given)	KB-V1 cytotox inconclusive, KB-3-1 tox 16µM, TGFb SMAD3 inh inconclusive (no result: ATXN2 expr inh, ATXN viability)
O=C(c1ccccc1)N1CCC(c2nc(-c3ccc(S(=O)(=O)NCC4CCCO4)cc3)no2)CC1 (stereo not given)	KB-V1 cytotox 9.2µM, KB-3-1 tox 8.2µM
CCN(CC)S(=O)(=O)c1ccc2c(c1)c(=O)c(C(=O)NCc1ccccc1Cl)cn2C	HepG2 viability 5.6µM
CCOc1ccc2cc(S(=O)(=O)N3CCN(C)CC3)ccc2c1	none
COc1ccc(-c2oc3ccccc3c(=O)c2OC(=O)c2ccc(C)cc2)cc1	KB-V1 cytotox 12µM, KB-3-1 tox inconclusive
COc1ccccc1C(=O)Nc1nc2ccccc2[nH]1	KB-V1 cytotox 4.1µM, KB-3-1 tox 2.3µM, HepG2 viability 2.8µM, ATXN2 expr inh 0.32µM
COc1ccc(S(=O)(=O)N2CCCOC2CNC(=O)C(=O)NCCCN2CCOCC2)cc1C (stereo not given)	HepG2 viability 1.4µM
CCOc1ccccc1N(C)C(=O)Cn1nc(Cc2ccncc2)c2ccccc2c1=O	TGFb SMAD3 inh inconclusive (no result: KB-V1 cytotox, KB-3-1 tox, ATXN2 expr inh, ATXN viability)
CC(C)c1ccc(/C=C2\C=Cc3ccccc32)cc1	TGFb SMAD3 inh inconclusive (no result: ATXN2 expr inh, ATXN viability)
COc1ccc(CNC(=O)c2ccc3nc(CCc4ccccc4)oc3c2)cc1OC	KB-V1 cytotox inconclusive, ATXN2 expr inh 28µM, ATXN viability inconclusive
O=C1C2CC=CCC2C(=O)N1c1ccc(OCC(O)Cn2nnc3ccccc32)cc1 (stereo not given)	KB-V1 cytotox 15µM, KB-3-1 tox inconclusive, TGFb SMAD3 inh inconclusive
CCN(CC)c1ccc(/C=N/NC(=O)c2ccco2)c(O)c1	KB-3-1 tox inconclusive, ATXN2 expr inh inconclusive, TGFb SMAD3 inh inconclusive
COc1cc2c(C(=O)N3CCN(c4cccc(C(F)(F)F)c4)CC3)cn(CC(C)C)c(=O)c2cc1OC	KB-V1 cytotox inconclusive, ATXN2 expr inh inconclusive, ATXN viability inconclusive, TGFb SMAD3 inh 11µM
Cc1ccc(-n2nc3c(N4CCC(C(=O)NC(C)C)CC4)nnc(C)c3c2C)cc1	KB-V1 cytotox inconclusive, TGFb SMAD3 inh inconclusive
CN1CCN(S(=O)(=O)c2ccc3ccccc3c2)CC1	none
COc1ccc(-c2nnc(NC(=O)c3ccc(S(=O)(=O)N(C)CC4CCCO4)cc3)o2)c(OC)c1 (stereo not given)	KB-V1 cytotox 5.8µM, ATXN viability inconclusive
O=c1c2ccccc2nc(COc2ccccc2)n1/N=C/c1cn[nH]c1-c1ccccc1	KB-V1 cytotox 21µM
Cc1oc2c(c1C(=O)c1ccccc1)C(=O)C(=O)c1ccccc1-2	KB-3-1 tox inconclusive, HepG2 viability 4.5µM, ATXN2 expr inh 3.5µM, TGFb SMAD3 inh inconclusive (no result: ATXN viability)
COc1ccc(N2CC(NC(=O)COc3ccccc3F)CC2=O)cc1OC (stereo not given)	none
Cc1ccc(C(=O)c2cc([N+](=O)[O-])ccc2N2CCOCC2)c(C)c1	KB-V1 cytotox 0.58µM, KB-3-1 tox 1µM, ATXN viability inconclusive, TGFb SMAD3 inh inconclusive
COc1ccc(C2Nc3ccccc3C(=O)N2c2cccc3ccccc23)cc1COc1c(C)cccc1C (stereo not given)	KB-3-1 tox 13µM (no result: ATXN2 expr inh, ATXN viability)
Cc1nc(NC(=O)c2ccc(Cl)cc2)sc1Cc1ccc2c(c1)OCO2	KB-V1 cytotox 4.6µM, KB-3-1 tox 9.2µM, TGFb SMAD3 inh inconclusive
CCC(Cn1nnc2ccccc2c1=O)NC(=O)Nc1ccc(C)cc1C (stereo not given)	none (no result: KB-V1 cytotox, KB-3-1 tox, ATXN2 expr inh, ATXN viability)
CCOc1ccc(-c2ncnn2-c2sc3c(c2C#N)CCCCC3)cc1	none
CCN1CCC(N(Cc2ccc3c(c2)OCO3)C(=O)Nc2cc(Cl)ccc2C(=O)OC)CC1	KB-V1 cytotox inconclusive, KB-3-1 tox 16µM, ATXN2 expr inh 25µM, ATXN viability 16µM, TGFb SMAD3 inh inconclusive
CCc1cccc(NC(=O)Cn2c(=O)n(CCc3ccc(OC)c(OC)c3)c(=O)c3ccccc32)c1	KB-3-1 tox inconclusive
COc1ccc(C(=O)Nc2ccccc2C(=O)N/N=C/c2ccncc2)cc1OC	KB-V1 cytotox inconclusive, KB-3-1 tox inconclusive, HepG2 viability 12.6µM
COc1ccc2c(c1)OC(C)CN(CCNC(=O)C1CCOC1)C2 (stereo not given)	none (no result: KB-V1 cytotox, KB-3-1 tox, HepG2 viability, ATXN2 expr inh, TGFb SMAD3 inh)
COc1cc(C2C3=C(COC3=O)Oc3cc4c(cc32)OCO4)cc(OC)c1OC(C)=O (stereo not given)	KB-V1 cytotox 0.65µM, KB-3-1 tox 0.23µM, ATXN viability inconclusive, TGFb SMAD3 inh inconclusive
COc1cc(NC(=O)CCS(=O)(=O)c2nc(-c3cccs3)cc(C(F)(F)F)n2)cc(OC)c1OC	HepG2 viability 11µM, TGFb SMAD3 inh 13µM (no result: KB-V1 cytotox, KB-3-1 tox, ATXN2 expr inh, ATXN viability)
CN(CC(O)CON=C1c2ccccc2-c2ccccc21)S(=O)(=O)c1ccc(Br)cc1 (stereo not given)	KB-V1 cytotox 18.4µM, KB-3-1 tox inconclusive, ATXN2 expr inh inconclusive, TGFb SMAD3 inh inconclusive
CC(C)C(=O)N1CCC(c2nc(-c3ccc(S(=O)(=O)N4CCN(C)CC4)cc3)no2)CC1	none
COc1cc2c(C(=O)N3CCN(c4cc(Cl)ccc4C)CC3)cn(CC(C)C)c(=O)c2cc1OC	KB-3-1 tox inconclusive
CCN(CC)CCSc1nc2c([nH]1)c(=S)n(C)c(=O)n2C	none
CCn1ccnc1CN(C)Cc1cn(-c2cccc(C)c2)nc1-c1cccc(F)c1	KB-V1 cytotox inconclusive, KB-3-1 tox inconclusive, ATXN viability 25µM, TGFb SMAD3 inh inconclusive (no result: ATXN2 expr inh)
